Screens: PubChem BioAssay, The Scripps Research Institute Molecular Screening Center
TLR4-MyD88 BLA – blocks binding of human TLR4 to MyD88. 200,000 compounds, 0.18% hits. O00206+Q99836. inhibition, % at 8.4 µM. HeLa CL3-4 TLR4/MyD88 BLA complementation, FRET ratio; in the data active means inhibition above about 25%;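 further: 0% = vehicle and 100% = reference inhibitor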
TLR9-MyD88 block – TLR9-MyD88 interaction inhibition; Q9NR96+Q99836; CHO BLA complementation TLR9-MyD88, CCF4 FRET ratio; inhibition, % at 4.98 µM; 340,000 compounds, 0.21% hits; AID 504734;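 active means inhibition above the mean over all tested compounds plus 3 SD, cut at about 21% in these data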;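 further: 0% = DMSO only wells and 100% = clavulanate BLA inhibitor control wells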
Target sequence (Q99836 whole entry, looked up): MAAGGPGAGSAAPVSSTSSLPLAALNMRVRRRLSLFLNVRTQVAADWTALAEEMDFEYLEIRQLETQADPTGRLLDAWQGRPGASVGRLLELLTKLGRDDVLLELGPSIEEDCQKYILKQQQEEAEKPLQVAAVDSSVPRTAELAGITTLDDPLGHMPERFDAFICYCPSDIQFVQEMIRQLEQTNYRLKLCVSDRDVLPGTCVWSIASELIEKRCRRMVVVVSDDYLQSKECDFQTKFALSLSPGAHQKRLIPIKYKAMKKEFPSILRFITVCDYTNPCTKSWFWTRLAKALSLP
Target sequence (Q9NR96 whole entry, looked up): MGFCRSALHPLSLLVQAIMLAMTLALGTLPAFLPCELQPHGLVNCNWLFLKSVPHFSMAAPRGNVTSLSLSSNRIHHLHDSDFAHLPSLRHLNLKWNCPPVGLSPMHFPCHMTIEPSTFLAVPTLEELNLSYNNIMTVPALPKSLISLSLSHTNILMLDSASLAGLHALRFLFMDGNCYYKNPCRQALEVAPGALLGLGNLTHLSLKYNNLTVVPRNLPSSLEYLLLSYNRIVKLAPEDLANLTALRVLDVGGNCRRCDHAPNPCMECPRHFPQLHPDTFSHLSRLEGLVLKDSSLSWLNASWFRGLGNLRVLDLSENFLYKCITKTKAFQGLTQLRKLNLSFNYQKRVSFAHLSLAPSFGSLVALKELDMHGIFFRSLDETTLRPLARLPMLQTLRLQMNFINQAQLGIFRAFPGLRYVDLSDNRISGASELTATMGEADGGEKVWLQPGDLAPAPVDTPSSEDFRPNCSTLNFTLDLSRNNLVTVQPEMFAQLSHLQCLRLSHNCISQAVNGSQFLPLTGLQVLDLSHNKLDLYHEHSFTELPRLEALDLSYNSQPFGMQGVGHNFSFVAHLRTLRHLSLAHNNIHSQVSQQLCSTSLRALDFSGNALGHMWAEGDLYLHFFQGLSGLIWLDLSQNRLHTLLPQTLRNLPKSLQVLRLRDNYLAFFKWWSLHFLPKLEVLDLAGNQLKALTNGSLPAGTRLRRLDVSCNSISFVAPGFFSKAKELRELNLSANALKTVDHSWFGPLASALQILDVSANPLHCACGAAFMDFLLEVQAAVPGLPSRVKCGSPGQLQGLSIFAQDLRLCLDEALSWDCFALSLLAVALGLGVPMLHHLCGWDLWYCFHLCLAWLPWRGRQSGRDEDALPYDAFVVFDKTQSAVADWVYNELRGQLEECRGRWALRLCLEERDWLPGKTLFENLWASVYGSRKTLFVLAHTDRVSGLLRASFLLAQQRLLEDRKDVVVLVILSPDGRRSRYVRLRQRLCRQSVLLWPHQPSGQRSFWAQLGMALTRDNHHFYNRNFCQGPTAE
ABHD5-PLIN5 inh – inhibitors of human ABHD5-perilipin-5 interaction; Q00G26+Q8WTS1; Split G. princeps luciferase complementation, luminescence, 4 h; inhibition, % at 4 µM; 360,000 compounds, 0.78% hits;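 active means inhibition above the mean inhibition across every tested compound plus 3 SD, cut at about 22% in these data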;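 further: 0% = DMSO only wells and the 100% control is not disclosed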
NOD2-RIPK2 inh – NOD2-RIPK2 protein interaction inhibition; inhibition, % at 4.98 µM; O43353; CHO BLA complementation NOD2-RIPK2, CCF4 ratio; 360,000 compounds, 0.38% hits; in the data active means inhibition above about 21%;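 further: 0% = vehicle only and 100% = reference blocker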
ABHD5 PLIN5 conf – ABHD5-PLIN5 interaction inhibition, confirmed; shares compounds with ABHD5-PLIN5 inh; biochemical ABHD5-PLIN5 interaction, luminescence; inhibition, % at 4 µM; 2,200 compounds, 67% hits; in the data active means inhibition above about 23%;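 further: 0% = DMSO vehicle wells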
HNF4 split-luc – active in HNF4 split-luciferase counter-screen for ABHD5-PLIN5 inhibitors; AID 651674; 2,200 compounds, 77% hits; shares compounds with ABHD5-PLIN5 inh; HNF4 dimerization, luminescence, biochemical; inhibition, % at 4 µM;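 active means mean inhibition across replicate wells exceeding the computed hit threshold, cut at about 13% in these data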;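 further: light from luciferase halves that rejoin when HNF4 fusion proteins dimerize; 0% = DMSO only wells and the 100% control is not given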
The depositor's hits bear a star; x = no result shown. Sampled rows, rich in hits. Any-hit rate of the full collection: about 1.2%.

SMILES	TLR4-MyD88 BLA	TLR9-MyD88 block	ABHD5-PLIN5 inh	NOD2-RIPK2 inh	ABHD5 PLIN5 conf	HNF4 split-luc
CCOc1cc(C(c2c(O)nc(SC)[nH]c2=O)c2c(O)nc(SC)[nH]c2=O)ccc1O	x	x	32*	-17	89*	77*
CCOC(=O)c1sc2nc(C)nc(N3CCN(S(=O)(=O)c4ccccc4)CC3)c2c1C	x	7	-2	3	x	x
CC(=O)Oc1c(Br)cc(N(C(C)=O)S(=O)(=O)c2ccccc2)c2ccccc12	x	1	45*	-4	48*	14*
CN(CC(=O)Nc1ccc(Cl)cc1F)C1=NS(=O)(=O)c2ccccc21	x	-10	2	-1	x	x
CN(C)c1ccc(Cc2cc3c(O)ccc(O)c3cc(Cc3ccc(N(C)C)cc3)c2=O)cc1	x	5	87*	2	95*	47*
CCOC(=O)/C(=C/c1c(C)n(C)c2ccc([N+](=O)[O-])cc12)C(C)=O	-5	0	46*	0	83*	76*
COC(=O)c1ccc(O)cc1	x	-5	2	1	x	x
CCc1nc2sc3ccccc3c(=O)c2c(=O)n1Cc1ccco1	3	-11	24*	8	36*	50*
CC(C)N1C/C(=C/c2ccsc2)C(=O)/C(=C/c2ccsc2)C1	0	7	28*	0	85*	78*
COc1cc(/C=C/C(=O)c2ccc(C)c([N+](=O)[O-])c2)cc(OC)c1O	5	4	65*	12	79*	72*
C(#Cc1ccccc1)C[N+]1(CC#Cc2cccc3ccccc23)CCCC1	-23	2	27*	-4	11	3
COc1ccc(-n2nnnc2S(=O)(=O)CC(=O)N2CCCCC2)cc1	6	16	54*	20	75*	83*
COCCNC(=O)C1(C)CCCN(Cc2ccc(Oc3ccccc3)cc2)C1 (stereo not drawn)	x	x	-1	-5	x	x
CCOC(=O)Nc1ccc2c(c1)N(C(=O)CCN1CCOCC1)c1ccccc1S2=O (stereo not drawn)	17	-6	27*	18	6	42*
Cc1noc(C)c1C(=O)N1CCC1(C)C(=O)NS(=O)(=O)c1cccc(F)c1 (stereo not drawn)	x	x	-2	4	x	x
O=C(O)c1ccc(Nc2cc(Cl)c3nonc3c2[N+](=O)[O-])cc1	11	10	31*	-2	63*	95*
Cc1cc2nc(-c3cccc(Br)c3)c(Cc3ccsc3)n2c(C)c1Br	x	x	0	-19	x	x
O=C(O)c1cc(N2C(=O)C=CC2=O)cc(N2C(=O)C=CC2=O)c1	x	3	24*	-5	80*	109*
CC(/C=C/c1ccc(N(C)C)cc1)=N\N=C1\NC(=O)CC(C(=O)Nc2ccccc2)S1 (stereo not drawn)	-1	2	3	-1	x	x
Cc1cc(N2CCN(Cc3nc(-c4ccc(Cl)cc4)oc3C)CC2)cc(C)n1	x	4	19	-3	x	x
COc1ccc(NC(=O)N(C)C[C@H]2Oc3ccc(NC(=O)Cn4cnnn4)cc3C(=O)N([C@H](C)CO)C[C@@H]2C)cc1	x	-3	-2	-2	x	x
O=c1ccc(-c2nc3ccccc3n2C(CCc2ccccc2)c2nc3ccccc3[nH]2)c[nH]1 (stereo not drawn)	x	x	-11	-5	x	x
Cc1ccc2c(c1)N(C(=O)CCC(=O)NC1CCCCCC1)CCO2	x	-10	5	-4	x	x
CCC[n+]1c2ccccc2cc2ccccc21	x	-8	72*	-2	94*	84*
C[N+](C)(C)CCC(=O)N1C/C(=C/c2ccccc2)C(=O)/C(=C\c2ccccc2)C1	x	3	92*	-8	100*	100*
SMILES	TLR4-MyD88 BLA	TLR9-MyD88 block	ABHD5-PLIN5 inh	NOD2-RIPK2 inh	ABHD5 PLIN5 conf	HNF4 split-luc
COc1ccc(/C=C\C(=O)c2c(O)ccc3c(C)cc(=O)oc23)cc1OC	9	-6	50*	-5	74*	61*
COc1ccccc1NS(=O)(=O)c1cccc(NC(=O)C2CC2)c1	x	5	-1	2	x	x
COc1cc(OC)c(S(=O)(=O)Nc2ccc(C(=O)O)cc2)cc1S(=O)(=O)Nc1ccc(C(=O)O)cc1	x	-2	-4	3	x	x
CCCCNC(=O)Nc1ccc2c(c1)N(C)C(=O)c1ccccc1S2	x	0	50*	-9	68*	4
Cc1cc(=O)oc2c(C(=O)/C=C\c3cccs3)c(O)ccc12	11	0	39*	0	39*	45*
Cc1ccc(NC(=O)CN(C)C(=O)c2cccc(S(=O)(=O)NCc3ccco3)c2)cc1	x	-18	-9	-6	x	x
CC1(C)COC(c2cc([N+](=O)[O-])ccc2Cl)=N1	-7	-10	2	-7	x	x
C[C@@H]1[C@H](O)C[C@@]23COC(=O)C2=CCCC3[C@@]1(C)CCC1COC(=O)C1 (stereo partly drawn)	x	-1	3	-9	x	x
Cc1ccc2c(c1)C1CN(C)CCC1N2S(=O)(=O)c1cc(C(F)(F)F)ccc1Cl (stereo not drawn)	x	-8	10	-7	x	x
O=C(Nc1ccc(OC(F)F)cc1)c1cc(S(=O)(=O)N2CCOCC2)ccc1F	x	-10	1	-9	x	x
CCN(CC)Cc1cc(Nc2c3ccccc3nc3c4ccccc4n(C)c23)cc(CN(CC)CC)c1O	x	-3	27*	4	44*	29*
COc1ccccc1NC(=O)CSc1c2c(nc3ccccc13)CCC2	-2	-14	1	2	x	x
Cc1ccc(-n2nc3c(N4CCC(C(=O)NCCc5ccco5)CC4)nnc(C)c3c2C)cc1	x	-3	30*	-3	14	12
CCOC(=O)Nc1ccc(Oc2ccccc2)cc1	6	-8	0	0	x	x
C=CCOc1cccc(/C=C\c2nc(O)c([N+](=O)[O-])c(=O)[nH]2)c1	x	-4	46*	-15	79*	69*
O=C(CC(Nc1ccc(F)cc1)C(=O)O)c1ccccc1 (stereo not drawn)	13	7	43*	-5	38*	89*
Fc1cccc(Cc2c(-c3ccco3)nc3ccc(Br)cn23)c1	x	x	72*	6	44*	78*
C=C1C(=O)O[C@@H]2[C@H]1[C@@H](OC(=O)/C(C)=C/C)C/C(C)=C\C(=O)/C=C(\C)[C@@H]2O	x	6	42*	15	62*	72*
COCCn1c(SCC#N)nnc1-c1ccccc1O	17	7	57*	3	4	0
Cc1nn(C)cc1NC(=O)CCSc1nc(-c2ccco2)cc(C(F)(F)F)n1	10	-2	88*	-5	6	3
CN(C)/C=C(\C=O)c1ccc(Cl)cc1Cl	1	-4	3	6	x	x
Cc1oc2c(c1C(=O)c1ccc(Cl)cc1)C(=O)C(=O)c1ccccc1-2	9	4	55*	0	81*	35*
